Experimental data published in PubChem BioAssay (NCI).
This is part of a sample that, as a whole, favours compounds with a hit. Of some 83,000 tested, about 20% had one in any assay.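 Step 1: grow cells in 96-well plates. Step 2: add test compound at a single concentration. Step 3: incubate 48 h. Step 4: record percent growth.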 Unmarked numbers belong to inactive results. The source made the active and inactive calls. How the source made its calls: active means growth percent below 10; inactive means the rest.

Test system: A549/ATCC NSCLC
Experiment: NCI-60 one-dose screen, 48 h (100 = growth as untreated, 0 = no growth, -100 = all killed)
Settings: 10 µM unless noted

Structure (SMILES)	growth
c1ccc(COc2ccc3[nH]cc(CCN(Cc4ccccc4)Cc4ccccc4)c3c2)cc1	85.2%
[Au+].[N-]=C=O.c1ccc(CN2[CH-]N(Cc3ccccc3)C(c3ccccc3)=C2c2ccccc2)cc1	92.7%
CC1=C(CCCNS(C)(=O)=O)C2=C(C)C3(CC3)[C@@](C)(O)C(=O)C2=C1	2.7% (active)
C[C@]12CC[C@H]3[C@@H](CC[C@]4(O)C[C@@H](O[C@@H]5O[C@H](CO)[C@@H](O[C@@H]6OC[C@@H](O)[C@H](O)[C@H]6O)[C@H](O)[C@H]5O)CC[C@]34C=O)[C@@]1(O)CC[C@@H]2C1=CC(=O)OC1	-89.8% (active)
CN1C(=O)N[C@H]2[C@@H]3NC(=O)c4ccc(Br)n4[C@@H]3C[C@]21O	-9.09% (active)
COC1OC(CO)C(O)C(O)[CH]1[Hg][O]C(C)=O (stereo not given)	94.9%
OCc1ccc2c(c1)OCO2	92.5%
Nc1nnnc2nc[nH]c12	34.4%
CC1CCCC(C[N+](C)(C)C)C1=O (stereo not given)	104%
CNC(=O)Oc1cccc(C(F)(F)F)c1	103%
COc1cc2c(cc1OCCCn1c(-c3ccccn3)nc3ccccc31)N=C[C@@H]1CCCN1C2=O	20%
CCCCCCCOC(C(=O)OCCN(CC)CC)(c1ccccc1)c1ccccc1	90.8%
CC(=O)OCC1O[C@@H]([S-])C(OC(C)=O)[C@H](OC(C)=O)[C@@H]1OC(C)=O.[Au+].c1ccc(CN2[CH-]N(Cc3ccccc3)C(c3ccccc3)=C2c2ccccc2)cc1	76.3%
COc1ccc(C(=O)c2sc3nc4c(cc3c2N)N2CCC4CC2)cc1OC	94.8%
CC(CC1CCCCC1)NCc1ccccc1 (stereo not given)	98.2%
COc1ccc(/C=C\c2cc(OC)c(OC)c(OC)c2)cc1OCC(=O)Nc1nc2ccc(C(F)(F)F)cc2s1	27.1%
O=C1CCC2(O)[C@@H]3Cc4ccc(O)c5c4[C@]2(CCN3Cc2ccoc2)C1O5 (stereo not given in full)	102%
C/C(=C\c1cc(C(F)(F)F)nn1CCNC(=O)OC(C)(C)C)[C@@H]1C[C@@H]2O[C@]2(C)CCC[C@H](C)[C@H](O)[C@@H](C)C(=O)C(C)(C)[C@@H](O)CC(=O)O1	54.3%
CC(C)CCC(=O)O[C@H]1CC[C@H]2[C@@H]3CCC4=CC(=O)CC[C@]4(C)[C@H]3CC[C@]12C	96%
ClCCN(CCCl)Cc1ccc(Nc2ccnc3cc(Cl)ccc23)cc1	39.2%
COc1cc(NC(C)CCCNC2CN3CCC2CC3)c2ncccc2c1 (stereo not given)	95.1%
C=CCCCN=C=S	75.2%
CCN(CC)CCOC(=O)C(OC(C)C)(c1ccccc1)c1ccccc1	96.9%
CCC1(C(C)C)C(=O)NC(=S)NC1=O	95.7%
CC[C@]12C=CCN3CC[C@]4(C(=C(C(=O)OC)C1)Nc1cc(OC)c(OC(C)=O)cc14)[C@@H]32	16%
